Whole data set: some 110,000 compounds, median “z-score” near -0.1, cut for the highest 2% near 2. The full list was thinned out, with the highest values kept by preference. Activity calls are given as the source filed them.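 The calls were made as follows: active = z-score in the third read window above 3 or below -3; inactive = the rest.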

This assay deals with Metabotropic glutamate receptor 8 (Rattus norvegicus) (UniProt P70579). The experiment in a line: mGluR8 Gi/Go-coupled signaling modulation – cell-based, rat, thallium flux, HTS, primary screen (AID 488969). The conditions noted are these: HEK293 rat mGluR8, GIRK (G protein-gated inwardly rectifying potassium channel) thallium flux, FluoZin2; at 10 µM; stronger effect = higher value; submaximal glutamate (EC20) added with thallium.
Chain of Metabotropic glutamate receptor 8 (Rattus norvegicus) (P70579 whole entry, looked up): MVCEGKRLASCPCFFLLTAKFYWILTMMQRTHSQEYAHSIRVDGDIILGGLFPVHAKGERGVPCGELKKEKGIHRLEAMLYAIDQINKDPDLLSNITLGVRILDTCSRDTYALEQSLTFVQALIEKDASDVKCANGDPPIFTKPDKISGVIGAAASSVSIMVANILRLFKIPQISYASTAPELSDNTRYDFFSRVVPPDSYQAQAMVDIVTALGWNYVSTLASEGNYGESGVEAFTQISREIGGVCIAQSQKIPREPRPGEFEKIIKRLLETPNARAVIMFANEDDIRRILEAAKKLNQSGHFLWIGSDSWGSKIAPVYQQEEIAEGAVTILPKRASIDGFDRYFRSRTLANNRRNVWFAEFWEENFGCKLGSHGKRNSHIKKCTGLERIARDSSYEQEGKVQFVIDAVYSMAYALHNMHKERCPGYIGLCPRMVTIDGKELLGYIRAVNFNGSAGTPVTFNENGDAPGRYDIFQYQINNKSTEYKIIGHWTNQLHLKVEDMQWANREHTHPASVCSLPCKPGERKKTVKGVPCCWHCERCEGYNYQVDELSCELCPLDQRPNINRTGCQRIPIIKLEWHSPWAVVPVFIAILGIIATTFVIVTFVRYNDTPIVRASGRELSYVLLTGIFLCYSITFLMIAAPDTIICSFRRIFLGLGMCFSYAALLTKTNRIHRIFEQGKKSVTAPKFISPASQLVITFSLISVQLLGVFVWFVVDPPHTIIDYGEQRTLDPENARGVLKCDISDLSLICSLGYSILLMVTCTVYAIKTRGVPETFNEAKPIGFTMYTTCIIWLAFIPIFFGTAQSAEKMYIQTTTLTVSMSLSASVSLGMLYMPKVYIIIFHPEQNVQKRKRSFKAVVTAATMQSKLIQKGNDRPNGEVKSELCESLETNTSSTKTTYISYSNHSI
In turn, `O=C(c1ccccc1[N+](=O)[O-])N1CCC(Cc2ccccc2)CC1` came in with a z-score of -0.0322.
Next, `Cc1csc(NC(=S)Nc2cccc(Cl)c2)n1`: 14.7 (active).
In turn, `CCOC(=O)c1c(-c2ccccc2)oc2ccc(OC)cc12` showed a z-score of 0.0333.
Then `O=C(Nc1ccccc1N1CCOCC1)C1CCN(S(=O)(=O)c2cccc(C(F)(F)F)c2)CC1`, with -0.294; and `COC(=O)c1c(NC(=O)c2cccs2)sc2c1CCC(C)C2` (configuration not stated), with -0.363; and `CC(=O)c1cn(CC(=O)NCc2ccco2)c2ccccc12`, with -0.774.
Then `O=C(Nc1cccc(F)c1)C1CCCN1S(=O)(=O)c1cccc2cccnc12` (configuration not stated), with -0.182; and `Cc1cc(N=Cc2cc(Br)ccc2O)no1`, with -1.2; and `Cc1cc(NS(=O)(=O)c2ccc(NC(=S)NC(=O)c3ccccc3)cc2)no1`, with 2.22.
`Fc1ccc2nc(Nc3nc4c(F)cc(F)cc4s3)sc2c1`: the z-score was 6.16 (active).
The compound `CN1CCc2c(sc(N)c2C(N)=O)C1` displayed a z-score of -0.167.
Then `O=C(N/N=C/c1ccc([N+](=O)[O-])s1)c1ccncc1`, with -0.428.
Then `O=C(Nc1nc(-c2ccccc2)c(-c2ccccc2)o1)c1ccc(F)cc1`, with 13.5 (active); and `CS(=O)(=O)Nc1ccc2c(c1)nc1n2CCOC1`, with -0.149.
`Cc1cc(C(=O)OCC(=O)NC(C)(C)C)c2ccccc2n1` yielded a z-score of -0.284.
`C/C(=N/NC(=O)CNc1ccc(C)cc1)c1ccc(Br)s1` came in with a z-score of 0.214.
Then `Oc1c(/C=N/c2ncn[nH]2)ccc2ccccc12`, with 0.0888; and `O=C(COc1ccc(Br)cc1Br)NC(=S)N1CCCc2ccccc21`, with 4.66 (active); and `Cc1ccc(OCC(=O)NC(=S)Nc2cccc(NC(=O)c3ccc(Cl)cc3Cl)c2)cc1`, with 0.148.
Turning to `Clc1ccc(-c2n[nH]c3c2CCC3)c(Cl)c1`, the z-score is 0.0993.
Then `CC1CCCC(n2c(=S)[nH]c3ccccc3c2=O)C1C` (configuration not stated), with 9.07 (active); and `Cc1ccc2[nH]c(=O)c(C(c3nnnn3C(C)(C)C)N3CCN(C(=O)c4ccco4)CC3)cc2c1` (configuration not stated), with -0.0115; and `Cc1[nH]c2ccccc2c1/C=N/NC(=O)c1cc(-c2cccs2)[nH]n1`, with -0.101.
With `O=C1C=C(NCc2ccco2)CCC1`, the z-score was determined as 2.
Then `CC(=O)C1=C(C)NC(SCc2cccc3ccccc23)=C(C#N)C1c1ccco1` (configuration not stated), with 0.063; and `O=C(Nc1nsc(-c2ccccc2)n1)c1cccs1`, with -0.31; and `O=C1c2ccccc2C(=O)N1CC1=CCS(=O)(=O)C1`, with 0.399.
Turning to `C/C=C/C=N/Nc1nc(-c2ccc([N+](=O)[O-])cc2)cs1`, the z-score is -0.273.
As to `CC1CCN(c2ncccc2C(=O)O)CC1`, the z-score is 4.14 (active).
As to `COc1ccc(C(=O)N2CCCc3ccccc32)cc1`, the z-score is -0.672.
Turning to `S=C(Nc1ccccc1)Nc1cc(Cl)ccc1Oc1ccccc1`, the z-score was 3.43 (active).
Then `CC1CC(C)CN(CCCn2c(=S)[nH]c3ccccc3c2=O)C1` (configuration not stated), with 14.4 (active); and `COc1ccc(C2C3=C(CC(C)(C)CC3=O)Nc3cc4c(cc32)OCO4)cc1` (configuration not stated), with -0.138.
Next, `Cc1sc2nc(CN3CCCCC3)nc(Cl)c2c1C`: -0.502; `COC(=O)c1cc(OC)c(OC)cc1NCC(=O)Nc1ccc(OC)c(OC)c1`: -0.419.
Next, `O=C(NNC(=S)Nc1cccc(C(F)(F)F)c1)c1ccccc1Cl`: 0.86; `CNC(=S)N/N=C(\C)c1ccc(C)c(C)c1`: 1.2; `CC1=CC(C)(C)Nc2ccc(OC(=O)CN3C(=O)C4CCCCC4C3=O)cc21` (configuration not stated): 1.08.
On to `CCOc1nc(C)ccc1-c1noc(-c2ccncc2)n1`, for which the z-score is 0.775.
For `CCOc1ccc(C(=O)OCCN(CC)CC)cc1`, the z-score is 0.374.
Next, `COc1cc(Nc2nc3ccccc3n3nnnc23)cc(OC)c1OC`: -0.0435; `COC(=O)c1ccc(Oc2nc3c(c(=O)n(C)c(=O)n3C)n2CCC(C)C)cc1`: 1.63; `CCc1nc(SCC(=O)Nc2nnc(CC)s2)c2c(C)c(C)sc2n1`: 8.71 (active).
Then `Cc1ccc(CNC(=O)/C=C/c2c(Cl)cccc2Cl)cc1`, with -0.641; and `Clc1ccc(CSc2nc3ccncc3[nH]2)cc1`, with 0.673; and `CC(C)(C)c1ccc(C(=O)NC(=S)Nc2nc3c(s2)CCCC3)cc1`, with 1.95.
`CN1C(=O)C(O)(C2OC(C)(C)CCC2=O)c2ccccc21` (configuration not stated) yielded a z-score of -0.0799.
Then `Cc1ccsc1-c1n[nH]c(=S)n1C1CCCCC1`, with 0.261; and `CC1CN(C2CC(C)(C)NC(C)(C)C2)CCC1=O` (configuration not stated), with 3.98 (active).
Take `Cc1cc(NS(=O)(=O)c2ccc(NC(=O)Nc3ccccc3)cc2)no1`: the z-score was 0.82.
Take `CC12CCC(C(=O)N(CC(O)CN3CCCCCC3)C1=O)C2(C)C` (configuration not stated): the z-score was 0.13.
Compound `COC(=O)c1ccccc1NC(=O)C1CC(=O)N(c2ccccc2)C1` (configuration not stated) yielded a z-score of -0.0106.
Next, `Cc1nn2c3c(cnc2c1-c1ccccc1)C(=O)CCC3`: -0.149; `S=C(NCCc1ccccc1)N/N=C/c1c(Cl)cccc1Cl`: 0.353; `Cc1ccccc1NC(=O)C(=O)NC(C)CCc1ccccc1` (configuration not stated): 7.37 (active).
Then `CC(C)(C)NC(=O)c1ccc2nccnc2c1`, with 0.232; and `Cc1ccc(OCC(O)Cn2c(=N)n(CCN3CCCCC3)c3ccccc32)cc1` (configuration not stated), with 4.9 (active); and `CC(C)C(=O)NCCc1nc2ccccc2n1C`, with 0.0935.
For `O=C(O)c1cc(NCc2ccccc2C(F)(F)F)ccc1N1CCOCC1`, the z-score was -0.168.
Then `CCOC(=O)CSc1n[nH]c(NC(=O)c2cccc(C)c2)n1`, with 2.67; and `O=c1[nH]c2cccnc2n1Cc1ccccc1`, with -0.166; and `Cc1ccccc1-c1nn[nH]n1`, with -0.33.
The compound `CN(C)/C=N/C(=S)Nc1ccccc1F` displayed a z-score of 0.0261.
In the case of `Cc1nc(NCCc2ccc(S(N)(=O)=O)cc2)c2c3c(sc2n1)CCC3`, the z-score is -0.34.
Then `CCOC(=O)Cn1c(=O)oc2cc(S(=O)(=O)NCCCc3ccccc3)ccc21`, with 3.36 (active); and `NNC(=O)C=C1CCN(c2ncc(C(F)(F)F)cc2Cl)CC1`, with 0.00385; and `COC(=O)c1ccc2c(=O)n(CCO)c(=S)[nH]c2c1`, with 0.000255.
For `O=C(CNC(=S)NC(=O)c1cccs1)c1ccccc1`, the z-score was 6.19 (active).
Turning to `COc1cc(C(=O)NCc2nnc(SCC(=O)NCc3ccccc3)o2)cc(OC)c1OC`, the z-score was 1.55.
Then `CC(C)n1c(-c2ccccc2F)n[nH]c1=S`, with 0.0711; and `Cc1cccc(Oc2nc(-c3ccccc3)cc(C)c2S(C)(=O)=O)c1C`, with 0.102.
As for `N#CC(c1ccccc1)c1ccc2c(C(F)(F)F)cc(C(F)(F)F)nc2n1` (configuration not stated), the z-score was 0.135.
Compound `CCOC(=O)C1=C(C)OC(N)=C(C#N)C1c1cc(F)ccc1F` (configuration not stated) registered a z-score of -2.09.
`O=C(NCc1cccnc1)c1cccc(Cl)c1` had a z-score of 0.278.
Next, `COc1ccc(S(=O)(=O)CCC(=O)NCCc2cccc(C)c2)cc1`: 0.00176; `COCCCNCCCOc1ccc(C)cc1Br`: -0.00352.
Take `O=C(Nc1ncc(C(F)(F)F)cc1Cl)C1COc2ccccc2O1` (configuration not stated): the z-score was determined as -0.304.
On to `CCn1cc(C(=O)O)c(=O)c2cc(F)c(N/N=C/c3ccccc3)cc21`, for which the z-score is -0.559.
Turning to `O=C(CC12CC3CC(CC(C3)C1)C2)NC(=S)N1CCCCC1`, the z-score is 2.58.
Regarding `COc1cc(CNc2ccc(N3CCCC3)cc2)ccc1OCc1ccccc1F`, the z-score was -0.289.
Then `CO/N=C/c1ccc(N2CCN(C(=O)c3cccc(C(F)(F)F)c3)CC2)c([N+](=O)[O-])c1`, with -0.0941; and `O=C(NC(=S)NNC(=O)c1cccs1)c1ccc(Br)o1`, with 4.37 (active); and `Cc1ccc(S(=O)(=O)N2CCC(C(=O)N3CCC[C@H]3C(=O)NCc3ccccc3)CC2)cc1`, with -0.265.
Next, `CC(C)C(C)(C#N)NC(=O)CSc1nnc(-c2ccccc2)o1` (configuration not stated): -0.849; `CCn1nnc(NC(=O)c2cccnc2Cl)n1`: -0.48; `CCc1ccc(Nc2nnc(SCn3nnc4ccccc4c3=O)s2)cc1`: -0.292.
With `O=C(c1cccc(F)c1)N1CCN(C(=O)c2cc(-c3ccc(Cl)cc3Cl)on2)CC1`, the z-score was 3.48 (active).
As to `CCCN(CC1CC1)C(=S)Nc1ccc(Oc2ccccc2)cc1`, the z-score is 3.7 (active).
`OCCNc1ncnc2c1c(-c1ccccc1)c(-c1ccccc1)n2Cc1ccco1` showed a z-score of -0.463.
For the compound `CC(C)/C=N/NC(=O)c1ccc(Cl)cc1`, the z-score is -0.254.
Next, `O=C(Nc1ccc(F)cc1F)c1ccco1`: -0.0416; `O=C(Nc1ccc(Br)cc1F)c1ccc2c(c1)N(Cc1ccccc1)C(=O)CS2=O` (configuration not stated): 1.3; `O=C(NC1CCCCC1)C(c1ccc(F)cc1)N(Cc1ccc2c(c1)OCO2)C(=O)c1cnsn1` (configuration not stated): 0.366.
In the case of `O=C(CSCCO)Nc1ccccc1`, the z-score was 3.04 (active).
Next, `O=C(Cc1c(F)cccc1Cl)c1ccc(O)cc1O`: 0.0496; `COc1ccc(C(=O)NC(=S)Nc2ccccc2F)cc1`: 0.595.
Consider `Cc1cnc(C(=O)Nc2cc(S(=O)(=O)N3CCOCC3)ccc2N2CCN(C)CC2)cn1`, for which the z-score is 0.0173.
Then `O=C(NCc1ccco1)c1ccccc1F`, with 0.717; and `N#Cc1c(NC(=S)NC(=O)c2ccccc2)sc2c1CCCC2`, with 0.0146.
Next, `COc1ccccc1OCC(O)Cn1c(=N)n(CCN2CCCCC2)c2ccccc21` (configuration not stated): -0.0021; `O=C(NC(=S)Nc1nc2c(s1)CCCC2)c1ccccc1`: 4.37 (active).
Regarding `O=C1/C(=C/c2cccnc2)SC(=S)N1c1ccc(F)cc1`, the z-score was -0.12.
As to `C/C(=N\NC(=S)Nc1ccc(F)cc1)C1CC1`, the z-score is -0.155.
Regarding `O=C(Oc1ccc(Br)cc1C(=S)N1CCCC1)c1ccccc1Cl`, the z-score was -0.0754.
Next, `COc1ccc(OCC(=O)Nc2cccc(OC)c2)cc1`: -0.532; `O=C(COC(=O)c1cccnc1Nc1cccc(C(F)(F)F)c1)NC1CCS(=O)(=O)C1` (configuration not stated): -0.275; `COC(=O)Nc1ccc(OCc2ccccc2)cc1`: 0.466.
Regarding `Cn1ccnc1C(O)(c1nnc(-c2ccccc2)o1)C(F)(F)F` (configuration not stated), the z-score was -1.19.
Next, `COc1ccc(OC)c(CCNC(=O)Cn2sc3nc(C)cc(C)c3c2=O)c1`: 2.22; `O=C(O)CSCC(=O)Nc1ccccc1`: 0.00603; `O=C(NCc1ccccc1)c1cnc2n(c1=O)CCS2`: -0.0906.
The compound `COc1cc(CNCC(C)C)c(Br)cc1OCC(=O)NCc1ccccc1` returned a z-score of 0.232.

For the origin of these results see PubChem BioAssay AID488969 (Vanderbilt High Throughput Screening Facility, 2010).
